# Assay results as given in article PMC7862700, “An all-to-all approach to the identification of sequence-specific readers for epigenetic DNA modifications on cytosine”.
# Legend:
# Assay in all cases: DAPPL (digital affinity profiling via proximity ligation, sequencing); 10 mM Tris-HCl pH 7.5, 50 mM NaCl, 1 mM DTT, 4% glycerol, room temperature, 30 min; GST-TFs on glutathione beads, 16-mer random dsDNA library, 0.1% formaldehyde crosslink after washing; high values mean tight binding
# Details in all cases: protein: recombinant; tags: N-terminal GST; dsDNA, one strand shown
# FLI1 = molecular target: T1, FLI1 (Homo sapiens, UniProt Q01543 1-452)
# T1 sequence: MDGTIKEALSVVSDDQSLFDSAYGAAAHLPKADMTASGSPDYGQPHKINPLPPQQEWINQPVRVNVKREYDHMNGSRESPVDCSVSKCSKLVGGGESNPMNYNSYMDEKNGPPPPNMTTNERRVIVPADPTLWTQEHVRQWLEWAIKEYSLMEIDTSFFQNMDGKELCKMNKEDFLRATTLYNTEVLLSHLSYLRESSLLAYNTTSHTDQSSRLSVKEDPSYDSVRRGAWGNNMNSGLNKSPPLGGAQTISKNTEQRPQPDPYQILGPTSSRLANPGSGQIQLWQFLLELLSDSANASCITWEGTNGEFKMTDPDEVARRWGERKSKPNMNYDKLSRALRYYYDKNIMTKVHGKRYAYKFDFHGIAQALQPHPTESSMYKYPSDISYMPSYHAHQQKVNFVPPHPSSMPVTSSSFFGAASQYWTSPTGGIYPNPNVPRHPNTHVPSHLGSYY
# Method in brief: (§1)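 Yeast served to express human transcription factors as GST fusions, which were then captured on glutathione beads and labelled with DNA barcodes. Pooled with a tag-only sample, they were incubated with 200 nmole of a 16-mer random double-stranded DNA library for 30 min at room temperature in Tris/NaCl/DTT/glycerol buffer, washed, crosslinked with 0.1% formaldehyde, ligated by proximity, amplified by PCR and sequenced. Dividing each hexamer's read frequency for a factor by its frequency for the tag-only sample gives the binding signal.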
# ELK1 = molecular target: T2, ELK1 (Homo sapiens, UniProt P19419 1-428)
# T2 sequence: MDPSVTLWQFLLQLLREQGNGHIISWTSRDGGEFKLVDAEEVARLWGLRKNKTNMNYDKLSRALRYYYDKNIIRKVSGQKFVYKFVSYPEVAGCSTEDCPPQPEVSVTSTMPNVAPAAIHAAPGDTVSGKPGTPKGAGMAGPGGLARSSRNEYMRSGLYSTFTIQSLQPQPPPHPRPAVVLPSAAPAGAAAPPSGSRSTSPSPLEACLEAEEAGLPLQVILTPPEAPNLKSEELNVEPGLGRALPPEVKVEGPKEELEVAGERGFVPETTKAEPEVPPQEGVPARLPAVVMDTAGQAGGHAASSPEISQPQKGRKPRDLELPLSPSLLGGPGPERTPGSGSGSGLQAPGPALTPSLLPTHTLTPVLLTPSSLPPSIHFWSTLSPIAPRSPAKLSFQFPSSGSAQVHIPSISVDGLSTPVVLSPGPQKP
# Method in brief: as §1
# GABPA = molecular target: T3, GABPA (Homo sapiens, UniProt Q06546 1-454)
# T3 sequence: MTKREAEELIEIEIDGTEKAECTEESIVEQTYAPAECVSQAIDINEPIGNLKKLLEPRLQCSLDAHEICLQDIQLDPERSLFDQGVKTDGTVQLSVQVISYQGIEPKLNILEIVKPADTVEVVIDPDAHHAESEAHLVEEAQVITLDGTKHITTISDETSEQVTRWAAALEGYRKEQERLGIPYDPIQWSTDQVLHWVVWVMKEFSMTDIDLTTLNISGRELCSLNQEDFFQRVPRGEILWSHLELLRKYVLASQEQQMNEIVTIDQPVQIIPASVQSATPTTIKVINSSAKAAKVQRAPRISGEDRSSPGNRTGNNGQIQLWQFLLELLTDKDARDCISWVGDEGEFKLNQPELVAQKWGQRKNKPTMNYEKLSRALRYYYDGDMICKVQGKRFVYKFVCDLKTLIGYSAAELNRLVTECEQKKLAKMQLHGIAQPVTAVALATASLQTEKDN
# Method in brief: as §1
# ELF1 = ELF1 (Homo sapiens, UniProt P32519 1-619)
# Method in brief: as §1
# SPIB = SPIB (Homo sapiens, UniProt Q01892 1-262)
# Method in brief: as §1
# ELF4 = ELF4 (Homo sapiens, UniProt Q99607 1-663)
# Method in brief: as §1
# ELK4 = molecular target: T4, ELK4 (Homo sapiens, UniProt P28324-2 1-405)
# T4 sequence: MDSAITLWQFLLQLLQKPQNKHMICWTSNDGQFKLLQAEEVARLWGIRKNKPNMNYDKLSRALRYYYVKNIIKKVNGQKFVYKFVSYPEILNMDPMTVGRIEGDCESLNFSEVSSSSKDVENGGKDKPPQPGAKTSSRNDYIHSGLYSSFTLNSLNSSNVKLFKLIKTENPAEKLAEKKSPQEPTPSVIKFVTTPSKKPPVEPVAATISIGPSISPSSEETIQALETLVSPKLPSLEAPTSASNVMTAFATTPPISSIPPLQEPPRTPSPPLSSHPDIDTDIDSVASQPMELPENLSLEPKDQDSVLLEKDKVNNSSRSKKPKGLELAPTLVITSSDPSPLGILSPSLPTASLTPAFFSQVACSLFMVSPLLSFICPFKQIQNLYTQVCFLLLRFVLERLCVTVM
# Method in brief: as §1
# ELF3 = molecular target: T5, ELF3 (Homo sapiens, UniProt P78545 1-371)
# T5 sequence: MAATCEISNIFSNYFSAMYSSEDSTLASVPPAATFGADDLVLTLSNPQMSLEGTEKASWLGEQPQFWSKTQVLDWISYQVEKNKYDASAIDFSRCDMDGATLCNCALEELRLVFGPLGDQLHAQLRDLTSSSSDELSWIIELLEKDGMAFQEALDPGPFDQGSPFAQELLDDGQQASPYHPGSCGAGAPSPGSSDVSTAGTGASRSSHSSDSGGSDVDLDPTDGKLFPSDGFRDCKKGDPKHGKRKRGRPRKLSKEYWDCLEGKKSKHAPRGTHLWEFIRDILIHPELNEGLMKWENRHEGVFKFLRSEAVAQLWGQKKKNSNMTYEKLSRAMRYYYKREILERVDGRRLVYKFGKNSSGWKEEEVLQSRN
# Method in brief: as §1
# ERF = molecular target: T6, ERF (Homo sapiens, UniProt P50548 1-548)
# T6 sequence: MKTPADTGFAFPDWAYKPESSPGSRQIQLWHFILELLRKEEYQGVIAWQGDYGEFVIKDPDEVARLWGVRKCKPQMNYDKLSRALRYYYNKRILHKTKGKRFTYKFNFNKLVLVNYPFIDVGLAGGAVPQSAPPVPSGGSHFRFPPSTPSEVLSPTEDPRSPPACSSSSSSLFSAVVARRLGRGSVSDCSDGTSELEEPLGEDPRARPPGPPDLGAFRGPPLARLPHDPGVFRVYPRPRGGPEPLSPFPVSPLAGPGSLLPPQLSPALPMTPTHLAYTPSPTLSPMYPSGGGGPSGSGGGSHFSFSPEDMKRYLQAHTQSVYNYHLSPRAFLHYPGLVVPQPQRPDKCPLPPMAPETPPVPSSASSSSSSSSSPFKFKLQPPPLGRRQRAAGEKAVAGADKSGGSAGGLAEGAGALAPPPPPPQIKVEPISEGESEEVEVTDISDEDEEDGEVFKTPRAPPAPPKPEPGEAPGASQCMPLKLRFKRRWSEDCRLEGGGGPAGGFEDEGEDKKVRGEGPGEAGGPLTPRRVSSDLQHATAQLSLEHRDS
# Method in brief: as §1
# ETV7 = molecular target: T7, ETV7 (Homo sapiens, UniProt Q9Y603 1-341)
# T7 sequence: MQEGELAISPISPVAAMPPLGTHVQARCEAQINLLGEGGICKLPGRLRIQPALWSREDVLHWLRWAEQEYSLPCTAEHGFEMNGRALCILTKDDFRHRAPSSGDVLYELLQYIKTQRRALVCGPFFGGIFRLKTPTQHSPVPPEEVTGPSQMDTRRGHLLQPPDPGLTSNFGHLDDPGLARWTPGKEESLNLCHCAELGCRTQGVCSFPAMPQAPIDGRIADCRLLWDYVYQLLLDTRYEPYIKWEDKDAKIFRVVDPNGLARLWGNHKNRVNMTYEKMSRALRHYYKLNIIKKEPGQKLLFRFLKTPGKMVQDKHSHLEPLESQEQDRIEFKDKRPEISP
# Method in brief: as §1
# SPIC = molecular target: T8, SPIC (Homo sapiens, UniProt Q8N5J4 1-248)
# T8 sequence: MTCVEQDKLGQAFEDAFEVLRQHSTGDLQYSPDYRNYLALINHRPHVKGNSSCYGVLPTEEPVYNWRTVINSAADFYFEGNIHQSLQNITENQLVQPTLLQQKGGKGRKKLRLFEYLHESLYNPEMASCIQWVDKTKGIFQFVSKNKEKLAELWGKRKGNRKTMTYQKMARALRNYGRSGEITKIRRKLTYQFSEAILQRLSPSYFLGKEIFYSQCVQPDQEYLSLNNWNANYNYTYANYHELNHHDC
# Method in brief: as §1
# ETV2 = molecular target: T9, ETV2 (Homo sapiens, UniProt O00321 1-342)
# T9 sequence: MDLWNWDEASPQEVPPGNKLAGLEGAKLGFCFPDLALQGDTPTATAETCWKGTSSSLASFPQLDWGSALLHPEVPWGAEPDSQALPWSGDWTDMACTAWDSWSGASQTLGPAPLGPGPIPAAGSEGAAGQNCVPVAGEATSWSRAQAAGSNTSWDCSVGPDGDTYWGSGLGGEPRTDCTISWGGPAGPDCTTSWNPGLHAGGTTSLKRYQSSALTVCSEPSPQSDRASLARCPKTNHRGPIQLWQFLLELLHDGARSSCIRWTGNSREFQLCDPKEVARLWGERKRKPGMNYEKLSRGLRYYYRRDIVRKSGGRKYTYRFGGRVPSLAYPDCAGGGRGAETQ
# Method in brief: as §1
# ETV3L = molecular target: T10, ETV3L (Homo sapiens, UniProt Q6ZN32 1-361)
# T10 sequence: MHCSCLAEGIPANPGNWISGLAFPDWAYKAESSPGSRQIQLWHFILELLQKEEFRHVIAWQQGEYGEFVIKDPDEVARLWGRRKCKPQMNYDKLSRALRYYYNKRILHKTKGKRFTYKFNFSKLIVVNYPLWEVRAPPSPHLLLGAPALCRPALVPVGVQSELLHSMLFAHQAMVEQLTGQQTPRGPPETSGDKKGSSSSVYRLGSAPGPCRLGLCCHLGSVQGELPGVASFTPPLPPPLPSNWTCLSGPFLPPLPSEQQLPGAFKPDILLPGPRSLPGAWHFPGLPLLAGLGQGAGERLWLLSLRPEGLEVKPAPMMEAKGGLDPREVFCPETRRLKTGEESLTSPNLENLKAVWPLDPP
# Method in brief: as §1
# Chain of ELF4 (Q99607 whole entry): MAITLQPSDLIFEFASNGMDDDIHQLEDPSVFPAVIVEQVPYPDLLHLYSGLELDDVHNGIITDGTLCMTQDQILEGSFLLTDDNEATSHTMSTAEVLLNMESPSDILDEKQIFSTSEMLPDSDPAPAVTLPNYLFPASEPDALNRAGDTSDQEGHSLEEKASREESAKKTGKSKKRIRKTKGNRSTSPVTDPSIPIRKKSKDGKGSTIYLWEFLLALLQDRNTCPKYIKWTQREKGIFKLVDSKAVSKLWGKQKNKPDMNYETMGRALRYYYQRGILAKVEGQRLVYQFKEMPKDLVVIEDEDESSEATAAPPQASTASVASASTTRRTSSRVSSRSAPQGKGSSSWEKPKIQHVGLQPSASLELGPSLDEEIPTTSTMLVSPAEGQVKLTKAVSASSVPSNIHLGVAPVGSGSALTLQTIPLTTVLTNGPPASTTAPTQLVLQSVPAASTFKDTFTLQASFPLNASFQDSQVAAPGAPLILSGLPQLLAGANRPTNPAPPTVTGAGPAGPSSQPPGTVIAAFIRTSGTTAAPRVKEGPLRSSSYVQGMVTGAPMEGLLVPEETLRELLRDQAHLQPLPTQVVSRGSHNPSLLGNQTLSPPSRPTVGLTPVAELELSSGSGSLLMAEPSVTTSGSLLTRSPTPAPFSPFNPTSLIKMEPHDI
# Chain of ELF1 (P32519 whole entry): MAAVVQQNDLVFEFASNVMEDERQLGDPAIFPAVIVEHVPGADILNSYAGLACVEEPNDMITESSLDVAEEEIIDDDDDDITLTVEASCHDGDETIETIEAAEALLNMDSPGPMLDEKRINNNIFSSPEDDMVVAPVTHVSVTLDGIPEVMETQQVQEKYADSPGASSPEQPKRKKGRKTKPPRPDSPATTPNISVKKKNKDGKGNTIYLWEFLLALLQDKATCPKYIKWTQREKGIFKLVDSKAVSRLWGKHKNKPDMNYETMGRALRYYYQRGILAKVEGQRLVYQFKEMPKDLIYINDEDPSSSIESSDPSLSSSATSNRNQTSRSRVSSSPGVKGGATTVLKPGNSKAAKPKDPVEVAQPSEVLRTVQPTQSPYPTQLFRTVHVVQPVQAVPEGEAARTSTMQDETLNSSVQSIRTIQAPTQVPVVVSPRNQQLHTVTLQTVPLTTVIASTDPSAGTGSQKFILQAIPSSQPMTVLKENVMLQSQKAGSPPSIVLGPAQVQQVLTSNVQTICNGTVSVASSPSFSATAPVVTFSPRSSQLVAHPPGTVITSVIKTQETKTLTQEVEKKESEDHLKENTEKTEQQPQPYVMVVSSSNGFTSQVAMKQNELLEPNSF
# Chain of SPIB (Q01892 whole entry): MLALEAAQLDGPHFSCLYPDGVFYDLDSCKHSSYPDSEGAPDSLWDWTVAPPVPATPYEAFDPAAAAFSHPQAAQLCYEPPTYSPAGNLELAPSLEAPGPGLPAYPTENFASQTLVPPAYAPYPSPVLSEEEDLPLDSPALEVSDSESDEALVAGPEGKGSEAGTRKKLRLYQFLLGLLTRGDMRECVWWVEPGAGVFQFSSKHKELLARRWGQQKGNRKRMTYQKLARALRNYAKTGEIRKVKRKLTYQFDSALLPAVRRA
sequence,measurement,setting,value
CACCCA,binding signal,FLI1,"1.1 fold enrichment (6-mer frequency, TF over GST control)"
same,binding signal,ELK1,"1.12 fold enrichment (6-mer frequency, TF over GST control)"
same,binding signal,GABPA,"1.11 fold enrichment (6-mer frequency, TF over GST control)"
same,binding signal,ELF1,"1.01 fold enrichment (6-mer frequency, TF over GST control)"
same,binding signal,SPIB,"1.03 fold enrichment (6-mer frequency, TF over GST control)"
same,binding signal,ELF4,"1.12 fold enrichment (6-mer frequency, TF over GST control)"
same,binding signal,ELK4,"1.04 fold enrichment (6-mer frequency, TF over GST control)"
same,binding signal,ELF3,"1.14 fold enrichment (6-mer frequency, TF over GST control)"
same,binding signal,ERF,"1.06 fold enrichment (6-mer frequency, TF over GST control)"
same,binding signal,ETV7,"1.03 fold enrichment (6-mer frequency, TF over GST control)"
CCACAG,binding signal,FLI1,"1.01 fold enrichment (6-mer frequency, TF over GST control)"
same,binding signal,ELF4,"1.03 fold enrichment (6-mer frequency, TF over GST control)"
same,binding signal,ELK4,"1.04 fold enrichment (6-mer frequency, TF over GST control)"
TCGTTA,binding signal,FLI1,"1 fold enrichment (6-mer frequency, TF over GST control)"
same,binding signal,SPIC,"1.02 fold enrichment (6-mer frequency, TF over GST control)"
same,binding signal,ETV2,"1.08 fold enrichment (6-mer frequency, TF over GST control)"
same,binding signal,ETV3L,"1.01 fold enrichment (6-mer frequency, TF over GST control)"
same,binding signal,ETV7,"1.06 fold enrichment (6-mer frequency, TF over GST control)"
